In ChEMBL document CHEMBL2218924, “A broad activity screen in support of a chemogenomic map for kinase signalling research and drug discovery” (Biochem J, 2013) one finds residual activity data, which are given here for 14 compounds.

Assay [1] deals with Focal adhesion kinase 1 (Homo sapiens) (UniProt Q05397). Particulars: at 10 µM.
Assay [2] concerns the target Fibroblast growth factor receptor 2 (Homo sapiens) (UniProt P21802). The note with it: at 10 µM.
Assay [3] deals with Fibroblast growth factor receptor 3 (Homo sapiens) (UniProt P22607). Particulars: at 10 µM.
Assay [4] addresses Tyrosine-protein kinase Fes/Fps (Homo sapiens) (UniProt P07332). Particulars: at 10 µM.
Assay [5] deals with Tyrosine-protein kinase Fgr (Homo sapiens) (UniProt P09769). The note with it: at 10 µM.
Assay [6] addresses Vascular endothelial growth factor receptor 1 (Homo sapiens) (UniProt P17948). The note with it: at 1 µM.
For assay [7] the target is unchanged. The note with it: at 10 µM.
For assay [8], the target named is Receptor-type tyrosine-protein kinase FLT3 (Homo sapiens) (UniProt P36888). The note with it: at 10 µM.
The target of assay [9] is Vascular endothelial growth factor receptor 3 (Homo sapiens) (UniProt P35916). The note with it: at 1 µM.
In assay [10] the target is Fibroblast growth factor receptor 1 (Homo sapiens) (UniProt P11362). The note with it: at 1 µM.
For assay [11] the target is unchanged. Particulars: at 10 µM.
The target in assay [12] is Fibroblast growth factor receptor 2 (Homo sapiens) (UniProt P21802). Particulars: at 1 µM.
Assay [13] addresses Fibroblast growth factor receptor 3 (Homo sapiens) (UniProt P22607). Particulars: at 1 µM.
Assay [14] deals with Tyrosine-protein kinase Fer (Homo sapiens) (UniProt P16591). Particulars: at 1 µM.
Assay [15] has the same target. The note with it: at 10 µM.
Assay [16] addresses Tyrosine-protein kinase Fes/Fps (Homo sapiens) (UniProt P07332). Particulars: at 1 µM.
For assay [17], the target named is Tyrosine-protein kinase Fgr (Homo sapiens) (UniProt P09769). Particulars: at 1 µM.
Assay [18] deals with Receptor-type tyrosine-protein kinase FLT3 (Homo sapiens) (UniProt P36888). Particulars: at 1 µM.
In assay [19] the target is Fibroblast growth factor receptor 4 (Homo sapiens) (UniProt P22455). Particulars: at 1 µM.
For assay [20] the target is unchanged. The note with it: at 10 µM.

Sequence of Fibroblast growth factor receptor 1 (Homo sapiens) (P11362 22-822 limits assumed): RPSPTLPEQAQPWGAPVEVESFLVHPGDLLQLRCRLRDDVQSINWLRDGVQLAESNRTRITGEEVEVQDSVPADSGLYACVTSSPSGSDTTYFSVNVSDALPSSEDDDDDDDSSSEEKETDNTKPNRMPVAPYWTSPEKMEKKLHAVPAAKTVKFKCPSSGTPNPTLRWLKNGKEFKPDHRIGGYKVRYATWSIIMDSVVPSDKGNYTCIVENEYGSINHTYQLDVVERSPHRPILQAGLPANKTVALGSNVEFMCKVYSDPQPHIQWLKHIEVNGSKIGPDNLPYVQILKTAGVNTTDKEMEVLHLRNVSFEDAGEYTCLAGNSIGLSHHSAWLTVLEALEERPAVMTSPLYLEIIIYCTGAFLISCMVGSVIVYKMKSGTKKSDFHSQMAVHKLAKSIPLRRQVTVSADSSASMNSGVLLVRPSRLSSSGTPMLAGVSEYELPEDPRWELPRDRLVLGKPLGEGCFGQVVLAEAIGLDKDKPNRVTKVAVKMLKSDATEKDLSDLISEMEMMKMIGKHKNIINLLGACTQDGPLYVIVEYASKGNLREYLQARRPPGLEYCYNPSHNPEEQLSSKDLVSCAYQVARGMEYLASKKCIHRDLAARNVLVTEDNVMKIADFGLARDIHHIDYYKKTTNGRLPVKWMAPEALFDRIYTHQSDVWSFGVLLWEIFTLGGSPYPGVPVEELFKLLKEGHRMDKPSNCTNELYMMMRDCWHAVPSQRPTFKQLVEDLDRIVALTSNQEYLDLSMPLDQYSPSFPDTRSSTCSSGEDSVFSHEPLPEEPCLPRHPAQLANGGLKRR
Sequence of Tyrosine-protein kinase Fgr (Homo sapiens) (P09769 2-529 limits assumed): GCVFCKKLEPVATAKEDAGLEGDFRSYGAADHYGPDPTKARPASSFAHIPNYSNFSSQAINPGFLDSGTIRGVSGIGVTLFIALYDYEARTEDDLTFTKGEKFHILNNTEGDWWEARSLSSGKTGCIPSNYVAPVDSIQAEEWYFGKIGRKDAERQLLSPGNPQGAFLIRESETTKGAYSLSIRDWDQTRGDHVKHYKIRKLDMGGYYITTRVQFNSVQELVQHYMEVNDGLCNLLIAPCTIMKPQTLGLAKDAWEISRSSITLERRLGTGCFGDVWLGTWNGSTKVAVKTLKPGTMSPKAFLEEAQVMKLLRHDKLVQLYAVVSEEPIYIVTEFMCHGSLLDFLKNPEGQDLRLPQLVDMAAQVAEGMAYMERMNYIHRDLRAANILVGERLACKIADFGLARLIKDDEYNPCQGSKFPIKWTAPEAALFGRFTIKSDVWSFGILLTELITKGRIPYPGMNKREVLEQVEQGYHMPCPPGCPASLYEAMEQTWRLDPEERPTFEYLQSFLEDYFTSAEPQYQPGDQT
Sequence of Vascular endothelial growth factor receptor 1 (Homo sapiens) (P17948 whole entry): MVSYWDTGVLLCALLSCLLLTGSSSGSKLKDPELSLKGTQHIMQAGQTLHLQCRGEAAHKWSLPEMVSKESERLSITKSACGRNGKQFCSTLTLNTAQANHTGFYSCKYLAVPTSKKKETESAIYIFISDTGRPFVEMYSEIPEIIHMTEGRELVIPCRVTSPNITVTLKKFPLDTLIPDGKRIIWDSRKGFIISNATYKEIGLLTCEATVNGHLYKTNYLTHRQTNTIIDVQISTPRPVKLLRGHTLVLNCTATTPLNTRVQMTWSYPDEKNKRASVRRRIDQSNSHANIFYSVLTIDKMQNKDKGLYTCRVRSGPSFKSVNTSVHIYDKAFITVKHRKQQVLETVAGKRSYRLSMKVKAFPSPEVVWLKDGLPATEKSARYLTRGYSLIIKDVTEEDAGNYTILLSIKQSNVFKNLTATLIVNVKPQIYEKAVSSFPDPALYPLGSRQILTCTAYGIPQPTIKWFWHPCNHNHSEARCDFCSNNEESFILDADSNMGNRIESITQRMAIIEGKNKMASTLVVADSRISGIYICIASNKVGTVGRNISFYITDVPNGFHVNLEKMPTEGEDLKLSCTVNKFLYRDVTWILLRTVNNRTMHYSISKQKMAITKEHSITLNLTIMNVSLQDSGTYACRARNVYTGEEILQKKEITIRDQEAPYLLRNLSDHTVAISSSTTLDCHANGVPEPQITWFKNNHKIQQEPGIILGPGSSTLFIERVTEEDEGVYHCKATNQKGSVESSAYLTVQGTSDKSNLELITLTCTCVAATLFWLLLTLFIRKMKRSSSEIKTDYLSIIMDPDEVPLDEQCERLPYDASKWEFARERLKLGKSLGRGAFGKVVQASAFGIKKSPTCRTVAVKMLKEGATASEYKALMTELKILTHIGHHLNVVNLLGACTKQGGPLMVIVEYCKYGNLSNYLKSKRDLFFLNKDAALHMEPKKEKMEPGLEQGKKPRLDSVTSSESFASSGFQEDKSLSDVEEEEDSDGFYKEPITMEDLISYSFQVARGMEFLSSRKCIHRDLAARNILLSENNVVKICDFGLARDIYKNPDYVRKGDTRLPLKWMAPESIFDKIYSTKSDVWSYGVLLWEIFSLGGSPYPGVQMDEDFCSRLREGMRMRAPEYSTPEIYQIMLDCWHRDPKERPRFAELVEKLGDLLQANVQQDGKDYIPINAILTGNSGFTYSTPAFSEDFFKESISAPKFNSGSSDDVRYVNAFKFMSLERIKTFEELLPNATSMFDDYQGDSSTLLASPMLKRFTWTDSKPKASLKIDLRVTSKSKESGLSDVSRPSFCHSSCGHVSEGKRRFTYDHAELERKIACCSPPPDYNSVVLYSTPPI
Sequence of Vascular endothelial growth factor receptor 3 (Homo sapiens) (P35916 whole entry): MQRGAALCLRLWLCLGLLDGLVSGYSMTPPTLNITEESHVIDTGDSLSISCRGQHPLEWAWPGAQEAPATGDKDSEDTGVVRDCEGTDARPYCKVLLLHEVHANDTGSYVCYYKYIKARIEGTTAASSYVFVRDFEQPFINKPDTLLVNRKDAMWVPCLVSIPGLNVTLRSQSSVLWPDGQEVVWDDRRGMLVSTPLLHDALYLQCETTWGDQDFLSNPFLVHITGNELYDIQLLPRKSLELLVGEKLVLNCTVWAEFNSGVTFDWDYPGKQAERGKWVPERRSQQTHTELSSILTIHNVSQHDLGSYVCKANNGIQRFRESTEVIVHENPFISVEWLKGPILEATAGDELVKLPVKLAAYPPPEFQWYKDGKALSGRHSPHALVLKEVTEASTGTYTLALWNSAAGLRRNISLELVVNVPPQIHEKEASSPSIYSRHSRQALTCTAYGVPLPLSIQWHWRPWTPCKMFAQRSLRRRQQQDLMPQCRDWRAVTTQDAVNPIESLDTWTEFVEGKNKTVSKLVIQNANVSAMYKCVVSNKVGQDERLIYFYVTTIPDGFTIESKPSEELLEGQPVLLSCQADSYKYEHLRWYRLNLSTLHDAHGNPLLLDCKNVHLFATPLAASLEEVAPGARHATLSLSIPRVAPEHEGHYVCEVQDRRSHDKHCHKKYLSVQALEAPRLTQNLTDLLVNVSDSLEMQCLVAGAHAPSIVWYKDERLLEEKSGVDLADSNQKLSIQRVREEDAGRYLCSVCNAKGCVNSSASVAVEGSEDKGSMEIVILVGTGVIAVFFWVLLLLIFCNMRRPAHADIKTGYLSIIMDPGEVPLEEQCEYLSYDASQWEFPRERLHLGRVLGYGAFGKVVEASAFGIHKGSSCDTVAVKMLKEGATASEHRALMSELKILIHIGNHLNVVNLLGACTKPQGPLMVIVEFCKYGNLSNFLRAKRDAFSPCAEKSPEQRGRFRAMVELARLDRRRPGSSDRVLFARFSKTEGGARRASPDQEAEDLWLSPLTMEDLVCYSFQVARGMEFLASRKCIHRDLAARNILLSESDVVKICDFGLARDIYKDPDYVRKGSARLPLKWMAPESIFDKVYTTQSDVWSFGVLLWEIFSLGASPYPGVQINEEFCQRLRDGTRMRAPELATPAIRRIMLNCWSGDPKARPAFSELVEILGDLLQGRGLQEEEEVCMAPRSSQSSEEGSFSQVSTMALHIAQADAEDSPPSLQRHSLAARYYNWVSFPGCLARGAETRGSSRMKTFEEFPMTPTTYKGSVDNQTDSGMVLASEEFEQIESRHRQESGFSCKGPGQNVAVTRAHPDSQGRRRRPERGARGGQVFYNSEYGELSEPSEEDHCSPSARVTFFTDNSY
Sequence of Focal adhesion kinase 1 (Homo sapiens) (Q05397 2-1052 limits assumed): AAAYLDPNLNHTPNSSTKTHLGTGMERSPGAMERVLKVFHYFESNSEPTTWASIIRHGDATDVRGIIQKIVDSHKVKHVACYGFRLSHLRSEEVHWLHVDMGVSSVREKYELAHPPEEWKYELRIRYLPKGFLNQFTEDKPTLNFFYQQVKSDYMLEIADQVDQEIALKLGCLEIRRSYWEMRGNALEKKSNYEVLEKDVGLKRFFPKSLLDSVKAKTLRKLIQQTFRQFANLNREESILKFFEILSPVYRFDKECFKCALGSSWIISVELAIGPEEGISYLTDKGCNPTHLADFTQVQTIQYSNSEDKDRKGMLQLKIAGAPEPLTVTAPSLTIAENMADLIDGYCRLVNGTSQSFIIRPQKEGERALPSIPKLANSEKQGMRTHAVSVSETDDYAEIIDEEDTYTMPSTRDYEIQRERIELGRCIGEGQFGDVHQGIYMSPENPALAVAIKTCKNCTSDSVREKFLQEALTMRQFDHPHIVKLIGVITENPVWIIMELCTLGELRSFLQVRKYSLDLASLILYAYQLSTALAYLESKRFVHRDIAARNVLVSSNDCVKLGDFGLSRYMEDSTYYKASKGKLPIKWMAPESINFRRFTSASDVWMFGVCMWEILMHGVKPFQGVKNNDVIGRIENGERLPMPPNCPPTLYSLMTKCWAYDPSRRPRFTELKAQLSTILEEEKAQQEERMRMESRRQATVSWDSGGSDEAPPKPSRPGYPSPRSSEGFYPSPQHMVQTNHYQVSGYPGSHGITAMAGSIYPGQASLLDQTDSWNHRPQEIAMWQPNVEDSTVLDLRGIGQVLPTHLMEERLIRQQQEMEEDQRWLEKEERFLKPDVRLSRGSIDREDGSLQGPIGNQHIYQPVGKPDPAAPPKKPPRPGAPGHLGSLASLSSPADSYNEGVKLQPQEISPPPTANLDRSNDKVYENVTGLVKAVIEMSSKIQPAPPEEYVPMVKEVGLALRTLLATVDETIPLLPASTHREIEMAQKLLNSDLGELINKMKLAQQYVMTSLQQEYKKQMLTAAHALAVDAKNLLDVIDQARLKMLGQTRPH

One may read the residual activity as the signal under treatment as a percentage of the control signal. Regarding `Cc1cccc(-c2[nH]c(C(C)(C)C)nc2-c2ccc3c(c2)OCO3)n1`, the residual activity is 95% in assay [1]; 95% in [2]; 129% in assay [3]; 87% in assay [4]; 88% in assay [5]; 86% in assay [6]. In addition, the residual activity turned out to be 84% in assay [7], 87% in assay [8] and 99% in assay [9].
Consider `O=C1Nc2ccccc2/C1=C1/Nc2ccccc2/C1=N\OCCC(O)CO` (stereo not drawn), for which the residual activity in [1] is 1%; in assay [10], 2%; in [11] it was -1%; in [12] it was 20%; in assay [2] it was 2%; in [13], 22%. Further, the residual activity in assay [3] stood at 23%; in assay [14] it was 37%; in [15], 35%; in [16], 71%; in assay [4], 48%; in assay [17], 3%. Moreover, the residual activity in assay [5] was 3%; in assay [6] it was 1%; in assay [7] it was 0%; in assay [18] it was 0%; in assay [8] it was 0%; in assay [9], -1%.
On to `COc1cc2ncc(-c3ccccc3)nc2cc1OC`, for which the residual activity in [1] came to 95%; in assay [12], 100%; in assay [2] it was 93%; in [15], 99%; in assay [16], 126%; in [4], 87%. Moreover, the residual activity in assay [6] was determined as 95%; in [7], 67%; in assay [18], 57%; in assay [8] it was 16%; in assay [9], 71%.
With `Cc1cncc2cccc(S(=O)(=O)N3CCCN(C(=O)CN)C[C@H]3C)c12`, the residual activity in [10] stood at 76%; in assay [11] it was 20%; in assay [3], 93%; in assay [17] it was 99%; in assay [5] it was 53%; in assay [6], 82%. Moreover, the residual activity in [7] was found to be 63%; in [18] it was 100%; in [8], 86%; in [9], 78%.
Regarding `c1ccc(-c2n[nH]c3c2oc2ccccc23)cc1`, the residual activity was 76% in assay [1]; 90% in assay [10]; 36% in assay [11]; 52% in assay [2]; 98% in [13]; 59% in assay [3]. The residual activity in assay [5] amounted to 49%; in assay [6] it was 13%; in assay [7], 1%; in assay [18] it was 6%; in assay [8], 0%; in assay [9], 3%.
As for `O=[N+]([O-])c1ccc(-c2nc(-c3ccc(F)cc3)c(-c3ccncc3)[nH]2)cc1`, the residual activity in [1] is 102%; in [10] it was 102%; in [11], 82%; in assay [12], 112%; in [2] it was 99%; in [13], 109%. Moreover, the residual activity in [3] was 99%; in assay [19] it was 122%; in assay [20], 92%; in [14], 100%; in assay [16] it was 100%; in assay [4] it was 116%. Also, the residual activity in assay [17] stood at 103%; in [5], 96%; in assay [6], 77%; in assay [7], 46%; in assay [18], 104%; in assay [8], 90%. Also, the residual activity in assay [9] was 78%.
`CN(C)CCCn1cc(C2=C(c3c[nH]c4ccccc34)C(=O)NC2=O)c2ccccc21`: the residual activity was found to be 37% in assay [1]; 50% in assay [10]; 3% in assay [11]; 88% in [12]; 33% in assay [2]; 29% in assay [3]. Moreover, the residual activity in [19] came to 121%; in assay [20], 70%; in [14] it was 113%; in [15] it was 81%; in assay [16], 125%; in [4], 14%. In addition, the residual activity in assay [5] amounted to 55%.
`Nc1n[nH]c2nnc(-c3c(-c4ccccc4)nn4ccccc34)cc12`: the residual activity in [1] is 83%; in [10], 110%; in assay [11], 61%; in assay [12] it was 98%; in assay [2], 83%; in assay [3], 102%. The residual activity in assay [19] turned out to be 101%; in assay [20], 94%; in assay [14] it was 95%; in assay [15], 66%; in assay [16], 85%; in assay [4], 86%. The residual activity in [17] amounted to 86%; in assay [5], 50%; in assay [6], 71%; in assay [7], 23%; in [18], 72%; in assay [8] it was 22%. Moreover, the residual activity in assay [9] stood at 76%.
For `c1ccc(-c2n[nH]cc2-c2ccnc3ccccc23)nc1`, the residual activity in [10] came to 80%; in assay [11], 72%; in assay [12] it was 101%; in assay [2], 97%; in assay [16] it was 107%; in assay [4], 80%. The residual activity in assay [17] is 90%; in [5] it was 51%; in [6], 36%; in assay [7], 7%; in assay [18] it was 48%; in assay [8], 23%. In addition, the residual activity in assay [9] came out at 37%.
As to `O=C1NC(=O)c2cc(Nc3ccc(F)cc3)c(Nc3ccc(F)cc3)cc21`, the residual activity in [1] worked out at 89%; in assay [10] it was 85%; in assay [11], 135%; in assay [12], 101%; in [2] it was 82%; in assay [13], 114%. The residual activity turned out to be 103% in assay [3]; 142% in assay [19]; 93% in assay [20]; 109% in assay [14]; 86% in assay [15]; 112% in assay [16]. The residual activity amounted to 69% in assay [4]; 89% in assay [17]; 44% in [5]; 77% in [6]; 66% in [7]; 107% in [18]. Besides, the residual activity in [8] worked out at 73%; in assay [9] it was 84%.
Turning to `C[C@@H](N)[C@H]1CC[C@H](C(=O)Nc2ccncc2)CC1`, the residual activity in [1] is 96%; in assay [10], 95%; in assay [11], 98%; in [12] it was 102%; in [2], 82%; in assay [3], 93%. In addition, the residual activity in [19] was found to be 100%; in assay [20], 103%; in assay [14] it was 100%; in [16] it was 108%; in assay [4], 108%; in assay [17], 103%. For the same compound, the residual activity in [5] was 90%; in assay [6], 118%; in [7] it was 108%; in assay [18], 97%; in assay [8] it was 95%; in [9] it was 100%.
With `O=C(Nc1cccc(Nc2cc(Nc3cccc(C(F)(F)F)c3)ncn2)c1)C1CC1`, the residual activity in assay [1] is 79%; in assay [10] it was 97%; in assay [11], 58%; in [12], 94%; in assay [2], 101%; in assay [13], 112%. In addition, the residual activity amounted to 111% in [3]; 90% in assay [19]; 90% in [20]; 112% in assay [14]; 92% in assay [15]; 113% in assay [16]. For the same compound, the residual activity in assay [4] amounted to 86%; in assay [17] it was 90%; in [5], 81%; in assay [6], 99%; in assay [7] it was 61%; in [18] it was 108%. In addition, the figures for the residual activity in [8] and in assay [9] were 128% and 97%, respectively.
With `Cc1cc2ncc(-c3ccccc3)nc2cc1C`, the residual activity in assay [1] turned out to be 92%; in assay [10], 86%; in [11], 101%; in [2], 102%; in assay [13], 85%; in assay [3], 95%. Also, the residual activity was 134% in assay [19]; 93% in [20]; 107% in [16]; 93% in [4]; 91% in assay [5]; 85% in [6]. For the same compound, the residual activity in [7] stood at 83%; in assay [18] it was 47%; in assay [8], 25%; in [9] it was 58%.
In the case of `CC#CC(=O)Nc1cc2c(Nc3ccc(F)c(Cl)c3)ncnc2cn1`, the residual activity worked out at 99% in assay [1]; 97% in assay [10]; 80% in assay [11]; 91% in assay [12]; 113% in assay [2]; 86% in [13]. The residual activity in assay [3] stood at 125%; in assay [19], 116%; in assay [20], 96%; in assay [14], 108%; in assay [15], 94%; in assay [16], 118%. Further, the residual activity was 81% in assay [4]; 105% in assay [17]; 95% in assay [5]; 94% in assay [6]; 101% in [7]; 96% in [18]. Further, the residual activity was determined as 85% in [8] and 98% in assay [9].
